# Hits are enriched below; roughly 28% of the tested compounds scored in any of these assays.
# CYP2C19 activ = increases human CYP2C19 enzyme activity; P33261; recombinant CYP2C19, luciferin-H EGE luminescence; hits give high values; 0 = fully inhibited enzyme, 1 = untreated enzyme; activation factor at 5 µM; 96,000 tested, under 10 active; AID 1025;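 active means activation factor of at least 2 at 5 µM in the primary screen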
# CD11b adhes inh = blocks human CD11b/CD18 adhesion to fibrinogen | P05107+P11215 | K562 CD11b/CD18 adhesion to fibrinogen, ATPlite luminescence; Mn2+ added to activate the integrin | 93,000 tested, 0.54% active | inhibition, % at 10 µM | AID 1497;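 active means primary inhibition of 50% or more at 10 µM, then 40% or more on retest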
# CYP2C19 inh = inhibitors of human CYP2C19; CYP2C19 Supersomes, luciferin-H EGE luminescence, 30 min; inhibition, % at 5 µM; 96,000 tested, 21% active;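 active means CYP2C19 inhibition above a set limit at 5 µM in the primary screen, cut at about 50% in these data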
# CYP2C9 inhib = blocks human cytochrome P450 2C9. 96,000 tested, 20% active. P11712. inhibition, % at 5 µM. CYP2C9 Supersomes, luciferin-H conversion, luminescence;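 active means blocking of liver enzyme CYP2C9 beyond about 50% at 5 µM, limit read from the data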
# Target sequence (P11712 whole entry, looked up): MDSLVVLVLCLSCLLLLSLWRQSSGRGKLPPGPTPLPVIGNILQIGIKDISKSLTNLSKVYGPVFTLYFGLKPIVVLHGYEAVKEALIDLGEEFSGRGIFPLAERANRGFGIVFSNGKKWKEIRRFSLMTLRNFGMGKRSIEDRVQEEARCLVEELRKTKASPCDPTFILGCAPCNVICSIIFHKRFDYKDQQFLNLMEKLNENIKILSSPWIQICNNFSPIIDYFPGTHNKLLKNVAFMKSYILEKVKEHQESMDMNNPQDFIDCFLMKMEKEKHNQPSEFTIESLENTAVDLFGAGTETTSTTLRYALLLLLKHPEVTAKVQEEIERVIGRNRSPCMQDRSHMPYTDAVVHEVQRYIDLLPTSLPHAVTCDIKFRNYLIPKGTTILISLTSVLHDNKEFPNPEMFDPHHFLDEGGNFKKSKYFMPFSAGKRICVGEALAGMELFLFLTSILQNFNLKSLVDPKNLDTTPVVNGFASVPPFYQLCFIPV
# Mac1 fbg enh = CD11b/CD18-fibrinogen binding enhancement; K562 CD11b/CD18 adhesion to fibrinogen, ATPlite luminescence; 93,000 tested, 0.07% active; activation, % at 10 µM;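 active means 10 µM primary screen giving 50% or more activity, confirmed by 40% or more on retest at that dose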
# CYP2C9 act = activators of human CYP2C9; P11712; recombinant CYP2C9, luciferin-H conversion, luminescence; hits give high values; factor 1 = untreated enzyme, 0 = blocked; activation factor at 5 µM; 96,000 tested, 1.4% active; AID 1024;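 active means activation factor of 2 or more for CYP2C9 at a 5 µM dose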
# Hits are given with their value; . = inactive; / = no result given.
SMILES,CYP2C19 activ,CD11b adhes inh,CYP2C19 inh,CYP2C9 inhib,Mac1 fbg enh,CYP2C9 act
CCOC(=O)N1CCN(c2c(NCc3ccc(Cl)cc3)c(=O)c2=O)CC1,.,.,.,64,.,.
COc1ccc(OC)c(S(=O)(=O)N(C)CC(=O)N2CCN(c3ccc(F)cc3)CC2)c1,.,.,.,.,.,.
COCCN(C(=O)CCCC(=O)Nc1ccccn1)C(C(=O)NC1CCCC1)c1ccc(C)cc1 (stereo unspecified),.,.,.,.,.,.
CCOc1cc(C)nc(N2CCCC(C(=O)NCc3ccccc3F)C2)n1 (stereo unspecified),.,.,58.3,.,.,.
COC(=O)c1ccc(NC(=O)CN2C(=O)C3C4C=CC(C4)C3C2=O)cc1 (stereo unspecified),.,.,.,.,.,.
Cc1ccc(-c2nnc(CSc3nnc(COc4ccccc4)n3-c3ccccc3)o2)cc1,.,.,92.4,97.9,.,.
COc1cc(S(=O)(=O)N2CCN(C(=O)c3ccccc3F)CC2)c(OC)cc1NC(C)=O,.,.,.,.,.,.
CC(O)CN1C(=O)C(CC(=O)Nc2ccc(Cl)cc2)SC1=Nc1ccccc1 (stereo unspecified),.,.,72,67,.,.
N#CC1=C(SCC(=O)NC2CC2)NC(=O)C(C#N)C12CCCCC2 (stereo unspecified),.,.,.,68,.,.
O=C(NCc1ccccc1)N1CCC(c2nc3ccccc3[nH]2)CC1,.,.,.,.,.,.
Cc1cccc(Cn2cnc3c(NS(C)(=O)=O)c(C)c(C)cc32)c1,.,.,.,.,.,.
O=C(CSc1ncnc2c(-c3ccc(Cl)cc3)nsc12)c1ccccc1,.,.,.,.,.,.
CC(=O)C1=C(O)C(=O)N(CCc2c[nH]c3ccccc23)C1c1ccc(O)cc1 (stereo unspecified),.,.,.,52.9,.,.
Cc1nnc(-c2cnn(C)c2N)n1Cc1ccc(Cl)cc1,.,.,.,.,.,.
CC1CCN(S(=O)(=O)c2cccc(S(=O)(=O)N3CCOCC3)c2)CC1,.,.,.,.,.,.
COc1ccc(S(=O)(=O)Nc2cc(C)ccn2)cc1,.,.,.,.,.,.
COc1ccccc1/C=C/CN1CC(C)OC(C)C1 (stereo unspecified),.,.,.,.,.,.
O=C(CSc1ccc2nnc(-c3ccncc3)n2n1)N1CCc2ccccc21,.,.,.,50,.,.
O=S(=O)(c1ccc(Cl)s1)N1CCN(Cc2ccccc2)CC1,.,.,84.3,61.1,.,.
CC(C)(C)Nc1nc(Oc2ccc(=O)n(-c3ccccc3)n2)nc(N2CCOCC2)n1,.,.,54,68,.,.
O=C(O)CCNS(=O)(=O)c1ccccc1,.,.,.,.,.,.
COc1ccc(C(=O)Nc2ncc3c(n2)CC(c2ccco2)CC3=O)cc1 (stereo unspecified),.,.,.,.,.,.
CCCn1c2c(c(O)c(C(=O)Nc3ccc(OC)cc3)c1=O)CCCC2,.,.,.,79.2,.,.
CCOC(=O)C1CCCN(Cc2sccc2C)C1 (stereo unspecified),.,.,.,.,.,.
CC1CCCC(NC(=O)Cn2cc3c(n2)CCCCC3)C1C (stereo unspecified),.,.,.,.,.,.
SMILES,CYP2C19 activ,CD11b adhes inh,CYP2C19 inh,CYP2C9 inhib,Mac1 fbg enh,CYP2C9 act
CCOC(=O)c1c(C)c(C(=O)N2CCCCCC2)c(C)n1C,.,/,.,.,/,.
O=C(c1ccc(Br)s1)N1CCN(c2ncccn2)CC1,.,.,97.6,80.4,.,.
CCOC(=O)/C(C#N)=C/c1ccc(OCC(=O)Nc2cc(C)ccc2C)c(OC)c1,.,.,.,.,.,.
CCOC(=O)CSc1nnc(-c2ccccc2OC)o1,.,.,.,.,.,2
O=C(c1ccc(CS(=O)(=O)c2ccc(Br)cc2)o1)N1CCCCCC1,.,.,80,.,.,.
COc1ccccc1N1CCN(C(=O)c2ccccc2Oc2ccccc2)CC1,.,.,74.5,75.0,.,.
CCOC(=O)c1cnc(-c2ccccc2)nc1N,.,.,85,64,.,.
CCOC(=O)c1cnc(SCC(=O)c2ccc3c(c2)OCCO3)nc1N,.,.,.,52,.,.
COCCOC(=O)C(C#N)c1nc2ccccc2nc1N1CCCC1 (stereo unspecified),.,.,85,79,.,.
Cc1cc(C)n(S(=O)(=O)/C=C/c2ccccc2)n1,.,.,74,.,.,.
CS(=O)(=O)Nc1ccc(C(=O)N2CCN(c3ccccc3F)CC2)cc1,.,.,.,.,.,.
CCN(CC)CCn1c(NCc2nc3ccccc3n2Cc2ccccc2)nc2ccccc21,.,.,.,85.7,.,.
CCc1c(C)sc2nc(C(C)C)nc(SCC(=O)N3CCc4ccccc4C3)c12,.,.,.,96.6,.,.
CC(=Nc1ccc2c(c1)nc(CO)n2C)C1=C(O)CC(C)(C)CC1=O,.,.,.,.,.,.
O=S(=O)(NCc1csc(-c2cccnc2)n1)c1ccc(Cl)s1,.,.,75.9,62.4,.,.
COc1cc(NC(=O)CN(c2cc(C)cc(C)c2)S(=O)(=O)c2c(C)noc2C)cc(OC)c1,.,.,.,.,.,.
Cc1ccc(-n2c(Cc3cccs3)nnc2SCC(N)=O)cc1,.,.,56,.,.,.
COc1cc(/C=C2\SC(=S)N(Nc3ncc(C(F)(F)F)cc3Cl)C2=O)ccc1O,.,.,53.5,52.0,.,.
Cc1ccc(S(=O)(=O)C(C#N)c2nc3ccccc3nc2N2CC(C)OC(C)C2)cc1C (stereo unspecified),.,90,.,.,.,.
CCOC(=O)c1ccc(NS(=O)(=O)c2cc(C)ccc2OC)cc1,.,.,.,57.9,.,.
CCOc1ccc(-c2[nH]ncc2-c2csc(C)n2)c(O)c1,/,.,/,/,.,/
Nc1c(C(=O)NC2CCCCC2)c2nc3ccccc3nc2n1/N=C/c1ccco1,.,.,.,.,.,.
O=C(COc1ccccc1F)Nc1ccc(S(=O)(=O)NCc2ccco2)cc1,.,.,.,53,.,.
COc1ccc(OCc2nnnn2-c2ccccc2)cc1,.,.,69,.,.,.
O=C1c2ccccc2C(=O)N1CCCCN(C(=O)c1cccc([N+](=O)[O-])c1)c1ccc(Cl)cc1,.,/,69.2,60.6,/,.
SMILES,CYP2C19 activ,CD11b adhes inh,CYP2C19 inh,CYP2C9 inhib,Mac1 fbg enh,CYP2C9 act
CCCC(NS(=O)(=O)c1ccc(Br)cc1)C(=O)O (stereo unspecified),.,.,.,.,.,.
COCCNC(=O)CN(C(=O)CCC(=O)Nc1ccccn1)c1ccc(F)c(Cl)c1,.,.,.,.,.,.
O=C(Nc1ccccc1)N(CCN1CCOCC1)Cc1ccccc1F,.,.,55.5,88.8,.,.
Cc1ccc(C)c(S(=O)(=O)Nc2ccccc2C(=O)Nc2ccccc2N2CCOCC2)c1,.,50,94,97,.,.
CCOC(=O)C(c1ccccc1)N1CCN(c2ccc(OC)cc2)CC1 (stereo unspecified),.,.,.,.,.,.
CCCCN=C(Nc1ccc(Cl)cc1)c1cccnc1,.,.,67,.,.,.
